Compound activity from PubChem BioAssay.
SARS 3CLpro inh: SARS-CoV 3CLpro protease inhibitors, primary screen, biochemical, quenched FRET. recombinant SARS-CoV 3CLpro, quenched FRET peptide cleavage. hit rate 0.14% among 290,000. inhibition, % at 6 µM. AID 1706, 2009. Replicase polyprotein 1ab (Severe acute respiratory syndrome coronavirus), P0C6X7; in the data active = inhibition above about 12%
Mtb BioA inh: M. tuberculosis BioA enzyme inhibitors, primary screen, biochemical, plate reader, single point, HTS | 7,8-diaminopelargonic acid synthase BioA (Mycobacterium tuberculosis) | purified M. tuberculosis BioA enzyme | inhibition, % at 9.99 µM | hit rate 0.096% among 360,000; in the data active = inhibition above about 40%; inconclusive = no clear call, values can overlap the other calls
GDH-TPI inh: GDH-TPI coupling enzyme inhibitors, primary screen, artefact control for M. tuberculosis FBA inhibitor project, biochemical, absorbance, full deck | GDH-TPI coupled enzyme counterscreen, NADH absorbance | inhibition, % at 4.8 µM | hit rate 1.2% among 360,000 | AID 588335, 2011; in the data active = inhibition above about 30%;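 also: 0% = DMSO wells and 100% = wells lacking the enzyme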
FadD28 FP inh: inhibitors of FadD28 bisubstrate probe binding, primary screen, biochemical, fluorescence polarization, single point. Mycobacterium tuberculosis FadD28 fatty-acid-AMP ligase. inhibition, % at 12.5 µM. hit rate 0.22% among 360,000; in the data active = inhibition above about 8.5%, passing the limit was not always enough; inconclusive = no clear call, values can overlap the other calls
FBA Mtb inh: Mtb FBA enzyme inhibitors, primary screen, biochemical, fluorescence, strain H37Rv; inhibition, % at 1 µM; Fructose-bisphosphate aldolase (Mycobacterium tuberculosis (strain ATCC 25618 / H37Rv)), …; purified M. tuberculosis FBA, fluorescence read-out; hit rate 2.3% among 360,000; in the data active = inhibition above about 27%;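 also: 0% = vehicle and 100% = reference inhibitor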
Target sequence (P9WQA3 whole entry, looked up): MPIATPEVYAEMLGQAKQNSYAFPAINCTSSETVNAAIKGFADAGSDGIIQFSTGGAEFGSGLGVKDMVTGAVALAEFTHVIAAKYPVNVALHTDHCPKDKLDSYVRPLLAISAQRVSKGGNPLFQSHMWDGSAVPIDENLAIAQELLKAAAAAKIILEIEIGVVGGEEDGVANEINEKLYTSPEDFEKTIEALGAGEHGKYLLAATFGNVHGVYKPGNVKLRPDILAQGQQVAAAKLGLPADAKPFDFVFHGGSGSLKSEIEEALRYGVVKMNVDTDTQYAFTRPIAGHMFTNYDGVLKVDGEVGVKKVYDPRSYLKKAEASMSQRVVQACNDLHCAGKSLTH
* hit, by the source's call; ? = inconclusive; . = no result given; + = active, no number. Shown are actives, neighbours in structure and some others; about 3.1% of the full set was active somewhere.

SMILES | SARS 3CLpro inh | Mtb BioA inh | GDH-TPI inh | FadD28 FP inh | FBA Mtb inh
COCCCNC(=O)/C(C#N)=C/c1c(N2CCN(C)CC2)nc2ccccn2c1=O | -5 | 1 | 2 | -4 | 140*
C[C@H](CO)N1C[C@H](C)[C@H](CN(C)S(=O)(=O)c2cn(C)cn2)Oc2ccc(NC(=O)C3CC3)cc2C1=O | . | 1 | . | . | .
CCCc1cc(NCCCN(C)C)n2c(nc3ccccc32)c1C#N | 0 | 1 | 6 | 1 | 112*
CC(=O)c1ccc(-c2ccc(/C=C(/Sc3n[nH]c(C)n3)C(=O)O)o2)cc1 | -1 | . | 39* | -1 | -17
N#Cc1c(NC(=O)c2ccc(-c3ccccc3[N+](=O)[O-])o2)sc2c1CCCC2 | -5 | -1 | 32* | -1 | -10
O=C1OC(c2ccc(Cl)cc2)=N/C1=C\N1CC2CC(C1)c1cccc(=O)n1C2 (configuration not stated) | 4 | . | 60* | 0 | 2
CCOc1ccc(/C=N/NC(=O)c2cc3c(OC)cc(OC)c(OC)c3[nH]2)cc1 | 1 | -1 | 34* | 1 | 1
C[C@@H]1CCCCO[C@H](CN(C)C(=O)NC2CCCCC2)[C@H](C)CN([C@H](C)CO)C(=O)c2cc(NS(=O)(=O)c3ccccc3)ccc2O1 | . | 2 | . | . | .
COc1ccc(-c2cc(C(=O)NCCc3ccc(S(N)(=O)=O)cc3)c3ccccc3n2)cc1 | 2 | . | 13 | -5 | 67*
CO[C@@H]1CN(C)C(=O)c2cc(NC(=O)Nc3cccc(F)c3)ccc2OC[C@@H](C)NC[C@@H]1C | . | 8 | . | . | .
C[C@H]1CCCCO[C@@H](CN(C)Cc2ccc(C(=O)O)cc2)[C@@H](C)CN([C@@H](C)CO)C(=O)c2cc(NS(=O)(=O)c3ccccc3)ccc2O1 | . | 0 | . | . | .
C=CCc1c(C)nc(SC)nc1Nc1ccc(C(C)=O)cc1 | -1 | 54* | 48* | -2 | -3
C[C@H](CO)N1C[C@H](C)[C@H](CN(C)C(=O)Nc2ccc(F)cc2)Oc2ncc(C#Cc3cccc(F)c3)cc2C1=O | . | 0 | . | . | .
COc1cc(/C=C2\S/C(=N/S(=O)(=O)Cc3ccccc3)NC2=O)c([N+](=O)[O-])cc1OC | 8 | 0 | 33* | 3 | -4
CCCCc1cc(=O)oc2cc(OC(C)C(=O)NCCN3CCOCC3)ccc12 (configuration not stated) | . | -1 | 10 | -1 | 13
O=C1NC(=S)SC1=Cc1ccccc1Cl | . | . | 42* | -9 | 2
COc1ccc(S(=O)(=O)Nc2ccc3c(c2)CC(=O)N([C@@H](C)CO)C[C@@H](C)[C@H](CN(C)CC2CCCCC2)O3)cc1 | . | 2 | . | . | .
O=C(O)C1Nc2c(Cl)cc(Cl)cc2C2C=CCC12 (configuration not stated) | -3 | 1 | -1 | 14* | -1
COC(=O)/C(C#N)=C/c1c(N2CCCCCC2)nc2c(C)cccn2c1=O | 1 | 0 | 0 | . | -2
Cc1ccc(C(=O)OCC(=O)NC2CCCc3ccccc32)o1 (configuration not stated) | . | -2 | 17 | -2 | 3
O=C(c1cnc2n(c1=O)CCS2)N1CCCc2ccccc21 | 5 | . | 2 | -2 | -4
COc1cccc(NC(=O)C[C@H]2CC[C@@H]3[C@@H](COc4ccc(NC(C)=O)cc4C(=O)N3C)O2)c1 | . | -1 | . | . | .
CN(Cc1ccccc1F)Cc1cc(=O)oc2cc(O)c(Cl)cc12 | -2 | -1 | 7 | -3 | +
CN(C)c1ccc(/C=N/NC(=O)c2ccc(Cl)cc2)cc1 | -2 | -1 | 31* | 2 | 1
COc1ccc2nc(/C=N/NC(=O)CCNC(=O)OC(C)(C)C)ccc2c1 | 0 | . | 52* | -2 | 69*
SMILES | SARS 3CLpro inh | Mtb BioA inh | GDH-TPI inh | FadD28 FP inh | FBA Mtb inh
O=C([O-])c1cc(-c2ccccc2)cc(-c2ccccc2)[n+]1CCc1ccc(Cl)cc1 | . | 1 | 3 | -4 | 3
CCc1cc(=O)oc2c(CNCc3c(F)cccc3Cl)c(O)ccc12 | -1 | 1 | 11 | -3 | +
CO[C@H]1CN(C)C(=O)c2ccc(NC(=O)C3CCCC3)cc2OC[C@H](C)N(S(C)(=O)=O)C[C@H]1C | . | -2 | . | . | .
CCN(CC)CCNC(=O)c1cc2c(-c3ccc(Cl)cc3)nn(C)c2s1 | -13 | 3 | 12 | -19 | 136*
Cc1noc(C)c1S(=O)(=O)Nc1ccc2c(c1)C(=O)N([C@H](C)CO)C[C@H](C)[C@@H](CN(C)Cc1ccncc1)O2 | . | -1 | . | . | .
Cc1c(N=C2SCC(=O)N2c2c(C)n(C)n(-c3ccccc3)c2=O)c(=O)n(-c2ccccc2)n1C | 1 | -1 | -2 | 0 | 2
CC/C(=N\NC(=O)c1ccccc1)c1c(O)n(C2CCCCC2)c(=O)[nH]c1=O | 7 | 3 | 25 | -1 | 1
Cn1c(=O)cc2c3c(c(N4CCCCC4)ccc31)C(=O)c1ccccc1-2 | 1 | -4 | 24 | 32* | -2
CCOC(=O)C1CCCN(C(=O)c2ccc(OCC)cc2)C1 (configuration not stated) | -2 | 0 | -6 | -3 | +
C[C@@H](O)C#Cc1ccc([C@@H]2[C@@H](CO)N3CCCCN(CC4CCOCC4)C[C@@H]23)cc1 | . | -2 | . | . | .
CCOc1cc(/C=C2/NC(=O)N(CC(=O)Nc3cccc(C)c3)C2=O)ccc1OCC(N)=O | 2 | . | 38* | 4 | 3
O=C(O)c1cccc(Cn2c(Cl)c(/C=N/NC(=O)c3ccc(O)cc3)sc2=O)c1 | -6 | 3 | 34* | -16 | -5
Cc1cccc2[nH]c(-c3ccc(NC(=O)c4ccco4)cc3)nc12 | -3 | -3 | 58* | -27 | -2
CCOC(=O)CN(c1ccccc1)S(=O)(=O)c1ccc(F)cc1 | 1 | 0 | -1 | -3 | -1
CCCCCCCCCCCCCCCC[n+]1ccc(C(N)=O)cc1 | 4 | 1 | 9 | 22* | 2
CCCCc1cc(=O)oc2c3c(cc(OCC(=O)N4CCC[C@H]4C(=O)O)c12)OC(C)(C)CC3 | 1 | -3 | 27 | 1 | +
O=c1oc2ccccc2cc1-c1csc(NN=C2CCCC2)n1 | 3 | 1 | 16 | -2 | 6
O=C(N/N=C/c1ccc(O)cc1O)C(=O)N/N=C/c1ccc(O)cc1O | -3 | 0 | 41* | 0 | -3
CC(C)CC(N)c1csc(Nc2ccc(C(=O)NCCCO)cn2)n1 (configuration not stated) | . | -6 | 34* | -2 | 2
CC(=O)NS(=O)(=O)c1ccc(NC(=O)/C=C/c2cn(-c3ccccc3)nc2-c2ccccc2)cc1 | 6 | 0 | 43* | -6 | -4
Nc1c(S(=O)(=O)c2ccccc2)c2nc3ccccc3nc2n1C1CC1 | -2 | . | 3 | -3 | 18
O=C(N[C@@H]1CC[C@@H](CCNC(=O)C2CCC2)O[C@H]1CO)c1ccccn1 | . | -1 | . | . | .
COC(=O)Cn1c(=NC(=O)CN2C(=O)CCC2=O)sc2cc(S(N)(=O)=O)ccc21 | 2 | -5 | 1 | 0 | -3
